From PubChem BioAssay (Tox21)
Results filed as inconclusive are left out. Calls of active or inactive are those of the source. Unless noted, the call rests on the fitted dose curve; in most records, active means well fitted curve in the direction sought with a large enough effect in the repeat runs; inconclusive means weak or mixed curves; inactive means flat fitted curve, though single readings scatter.

Experiments:
[1] = qHTS assay to test for compound auto fluorescence at 535 nm (green) in HEK293 cells (AID 720680)
[2] = qHTS assay to test for compound auto fluorescence at 460 nm (blue) in HEK293 cell free culture (AID 720681)
Procedure, shortened: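 Test compounds were pinned into cell-free culture medium (DMEM with 10% FBS) and fluorescence was read directly at Ex/Em 405/460 nm. Signals were expressed as fluorescence equivalents of triamterene, with DMSO vehicle as control.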

[3] = qHTS assay to test for compound auto fluorescence at 535 nm (green) in HEK293 cell free culture (AID 720682)
Procedure, shortened: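 Intrinsic compound fluorescence is measured in culture medium containing 10% FBS, with excitation at 485 nm and detection at 535 nm, referenced to fluorescein.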

[4] = qHTS assay to test for compound auto fluorescence at 590 nm (red) in HEK293 cell free culture (AID 720683)
Procedure, shortened: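 Tox21 10K library compounds were pinned into cell-free DMEM with 10% FBS and fluorescence was read at excitation 540 nm. Activity is expressed as Rose Bengal sodium equivalency.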

[5] = qHTS assay to test for compound auto fluorescence at 590 nm (red) in HepG2 cell free culture (AID 720684)
Procedure, shortened: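 Measured in medium alone (MEM containing 10% FBS) following pintool addition of compound; emission at 590 nm with 540 nm excitation, referenced to Rose Bengal sodium.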

[6] = qHTS assay to test for compound auto fluorescence at 460 nm (blue) in HepG2 cell free culture (AID 720685)
Procedure, shortened: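 Compound (23 nL) or DMSO pinned into cell-free MEM with 10% FBS; blue fluorescence read at 405/460 nm excitation/emission, expressed as auto-fluorescence equivalency to triamterene.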

[7] = qHTS assay to test for compound auto fluorescence at 535 nm (green) in HepG2 cell free culture (AID 720686)
[8] = qHTS assay to test for compound auto fluorescence at 460 nm (blue) in HepG2 cells (AID 720687)
Procedure, shortened: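 Cells (2,000/well in MEM with 10% FBS) attached overnight at 37 C, then were exposed to compound or DMSO for 1 hr at 37 C, 5% CO2. Fluorescence read at Ex/Em 405/460 nm, expressed as triamterene-equivalent signal.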

[9] = biological target: Glucocorticoid receptor (Homo sapiens) (UniProt P04150); experiment: qHTS assay to identify small molecule agonists of the glucocorticoid receptor (GR) signaling pathway (AID 720691; active means well fitted activation curve with a large enough effect in the signal ratio in the repeat runs, not every such curve was filed as active; the % refers to the signal ratio; further: potency means the concentration at half of the fitted maximal effect)
Procedure, shortened: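 Agonist mode in a HeLa line carrying a GRE-controlled beta-lactamase reporter. Compounds act for 18 h at 37 C before a 2 h room-temperature FRET substrate step and fluorescence reading.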
On the % scale 0 is the no-effect control and ±100 the full control effect.

Chain of Glucocorticoid receptor (Homo sapiens) (P04150 whole entry, looked up): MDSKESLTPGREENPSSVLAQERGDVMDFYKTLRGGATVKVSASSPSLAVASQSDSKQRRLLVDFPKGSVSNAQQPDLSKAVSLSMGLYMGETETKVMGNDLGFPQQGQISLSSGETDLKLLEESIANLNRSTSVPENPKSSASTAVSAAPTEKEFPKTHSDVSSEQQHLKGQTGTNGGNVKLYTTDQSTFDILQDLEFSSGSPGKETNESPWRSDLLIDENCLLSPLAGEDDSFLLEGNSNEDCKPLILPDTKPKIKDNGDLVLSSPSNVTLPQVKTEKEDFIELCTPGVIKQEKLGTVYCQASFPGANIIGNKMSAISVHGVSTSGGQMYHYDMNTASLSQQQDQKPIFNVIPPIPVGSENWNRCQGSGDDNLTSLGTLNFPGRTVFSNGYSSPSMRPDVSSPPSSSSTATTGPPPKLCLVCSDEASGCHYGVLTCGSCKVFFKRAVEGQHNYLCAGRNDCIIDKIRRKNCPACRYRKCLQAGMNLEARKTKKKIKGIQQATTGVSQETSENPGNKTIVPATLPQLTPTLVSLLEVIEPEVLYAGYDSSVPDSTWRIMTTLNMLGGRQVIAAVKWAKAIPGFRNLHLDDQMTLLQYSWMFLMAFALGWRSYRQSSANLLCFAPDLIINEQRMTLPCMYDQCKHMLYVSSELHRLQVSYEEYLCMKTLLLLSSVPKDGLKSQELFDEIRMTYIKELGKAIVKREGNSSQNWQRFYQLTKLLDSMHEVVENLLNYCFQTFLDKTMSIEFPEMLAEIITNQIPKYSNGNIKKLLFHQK

O=S(=O)(c1cccc2cnccc12)N1CCCNCC1
inactive: outcome [1] | Potency [2] | outcome [3] | outcome [4] | outcome [5] | Potency [6] | outcome [7] | Potency [8]

C=C(C)C(=O)NCCCN(C)C
inactive: outcome [1] | Potency [2] | outcome [3] | outcome [4] | outcome [5] | Potency [6] | outcome [7] | Potency [8] | Potency [9]

CO
inactive: outcome [1] | Potency [2] | outcome [3] | outcome [4] | outcome [5] | Potency [6] | outcome [7] | Potency [8]

CCOC(=O)Cn1c(=O)sc2cccc(Cl)c21
inactive: outcome [1] | Potency [2] | outcome [3] | outcome [4] | outcome [5] | Potency [6] | outcome [7] | Potency [8] | Potency [9]

NC(CS)C(=O)O (stereo not given)
inactive: outcome [1] | Potency [2] | outcome [3] | outcome [4] | outcome [5] | Potency [6] | outcome [7] | Potency [8]

NS(=O)(=O)c1cc2c(cc1C(F)(F)F)NC(Cc1ccccc1)NS2(=O)=O (stereo not given)
inactive: fluorescence, % of fluorescein [1] 0.103% [at 18.6 µM] | fluorescence, % of fluorescent control [2] 0.419% [at 18.6 µM] | activity change [3] 0.196% [at 18.6 µM] | fluorescence, % of fluorescent control [4] 0.0682% [at 18.6 µM] | fluorescence, % of Rose Bengal [5] -0.15% [at 18.6 µM] | fluorescence, % of fluorescent control [6] -0.0286% [at 18.6 µM] | fluorescence, % of fluorescein control [7] -0.0871% [at 18.6 µM] | fluorescence, % of fluorescent control [8] 0.0124% [at 18.6 µM]

CC/C=C\CCCCO
inactive: outcome [1] | Potency [2] | outcome [3] | outcome [4] | outcome [5] | Potency [6] | outcome [7] | Potency [8]

c1ccc(SCCSc2ccccc2)cc1
inactive: outcome [1] | Potency [2] | outcome [3] | outcome [4] | outcome [5] | Potency [6] | outcome [7]

C=CCOCC(O)CS(=O)(=O)O (stereo not given)
inactive: outcome [1] | Potency [2] | outcome [3] | outcome [4] | outcome [5] | Potency [6] | outcome [7] | Potency [8]

C=C(C)[C@H]1CC=C(C)CC1
inactive: outcome [1] | Potency [2] | outcome [3] | outcome [4] | outcome [5] | Potency [6] | outcome [7]

CCCc1ccc(N)cc1
inactive: outcome [1] | Potency [2] | outcome [3] | outcome [4] | outcome [5] | Potency [6] | outcome [7] | Potency [8]

O=[N+]([O-])c1ccc(Oc2ccc([N+](=O)[O-])cc2)cc1
inactive: outcome [1] | Potency [2] | outcome [3] | outcome [4] | outcome [5] | Potency [6] | outcome [7] | Potency [8]

OC/C=C/c1ccccc1
inactive: outcome [1] | Potency [2] | outcome [3] | outcome [4] | outcome [5] | Potency [6] | outcome [7] | Potency [8]

CCCCCC[C@@H](CCC)C(=O)O
inactive: outcome [1] | Potency [2] | outcome [3] | outcome [4] | outcome [5] | Potency [6] | outcome [7] | Potency [8]

C1CCCCCCCCCCC1
inactive: fluorescence, % of fluorescein [1] 0.0284% [at 18.6 µM] | fluorescence, % of fluorescent control [2] -0.122% [at 18.6 µM] | activity change [3] 0.0049% [at 18.6 µM] | fluorescence, % of fluorescent control [4] -0.0432% [at 18.6 µM] | fluorescence, % of Rose Bengal [5] -0.141% [at 18.6 µM] | fluorescence, % of fluorescent control [6] -0.102% [at 18.6 µM] | fluorescence, % of fluorescein control [7] -0.0289% [at 18.6 µM]

CCCCCCCCCCC1CO1 (stereo not given)
inactive: outcome [1] | Potency [2] | outcome [3] | outcome [4] | outcome [5] | Potency [6] | outcome [7] | Potency [8]

CC1(C)SC(C)(C)SC(C)(C)S1
inactive: outcome [1] | Potency [2] | outcome [3] | outcome [4] | outcome [5] | Potency [6] | outcome [7] | Potency [8]

OC1OC[C@@H](O)[C@H](O)[C@H]1O (stereo not given in full)
inactive: outcome [1] | Potency [2] | outcome [3] | outcome [4] | outcome [5] | Potency [6] | outcome [7] | Potency [8]

CCC(C)(C)C1CCC(OC)CC1 (stereo not given)
inactive: outcome [1] | Potency [2] | outcome [3] | outcome [4] | outcome [5] | Potency [6] | outcome [7] | Potency [8]

CNc1ncnc2nc[nH]c12
inactive: outcome [1] | Potency [2] | outcome [3] | outcome [4] | outcome [5] | Potency [6] | outcome [7] | Potency [8]

CCC(C)OC(=O)N1CCCCC1CCO (stereo not given)
inactive: outcome [1] | Potency [2] | outcome [3] | outcome [4] | outcome [5] | Potency [6] | outcome [7] | Potency [8]

N#CCc1ccccc1[N+](=O)[O-]
inactive: outcome [1] | Potency [2] | outcome [3] | outcome [4] | outcome [5] | Potency [6] | outcome [7]

CN(C)C(=O)Nc1ccccc1
inactive: outcome [1] | Potency [2] | outcome [3] | outcome [4] | outcome [5] | Potency [6] | outcome [7] | Potency [8]

C[C@H](O)C(=O)Nc1c(I)c(C(=O)NC(CO)CO)c(I)c(C(=O)NC(CO)CO)c1I
inactive: fluorescence, % of fluorescein [1] -0.048% [at 18.6 µM] | fluorescence, % of fluorescent control [2] -0.108% [at 18.6 µM] | activity change [3] 0.0506% [at 18.6 µM] | fluorescence, % of fluorescent control [4] 0.0628% [at 18.6 µM] | fluorescence, % of Rose Bengal [5] 0.0851% [at 18.6 µM] | fluorescence, % of fluorescent control [6] -0.0806% [at 18.6 µM] | fluorescence, % of fluorescein control [7] -0.0219% [at 18.6 µM] | fluorescence, % of fluorescent control [8] -0.0019% [at 18.6 µM]
active: Potency [9] 6.44 µM

C=CCn1c(=O)n([C@@H]2O[C@H](CO)[C@@H](O)[C@H]2O)c2nc(N)[nH]c(=O)c21
inactive: outcome [1] | Potency [2] | outcome [3] | outcome [4] | outcome [5] | Potency [6] | outcome [7] | Potency [8]

NC(=O)Nc1nc2ccccc2[nH]1
inactive: outcome [1] | Potency [2] | outcome [3] | outcome [4] | outcome [5] | Potency [6] | outcome [7] | Potency [8]

C1COCCO1
inactive: outcome [1] | Potency [2] | outcome [3] | outcome [4] | outcome [5] | Potency [6] | outcome [7] | Potency [8]
